# Measured values as given in the supplement of paper PMC9135407.
# Structures can show the parent of a compound that is named as a salt. About 620 (11%) of roughly 5,800 compounds showed activity.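 Rule for the calls: active = score above a cut-off or among the top three wells of a plate; in these data no inactive exceeds 0.85.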 This excerpt belongs to a sample that is enriched for actives.
# System: primary human hepatic stellate cells (donor 1)
# Assay: scaled lipid accumulation score (0 = DMSO-like, 1 = nortriptyline-like); higher = stronger HSC inactivation (lipid re-accumulation), active = hit call of the paper
# Settings: 48 h
# [1] = library stock concentration: 1 mM
# [2] = library stock concentration: 80 uM
# [3] = library stock concentration: 400 uM
# [4] = library stock concentration: 2 mM
# [5] = library stock concentration: 10 mM
# [6] = library stock concentration: 3.33 mM
smiles,measurement,setting,value
NC(=O)OCC(O)COc1ccc(Cl)cc1 (stereo not drawn) [Chlorphensin carbamate],scaled lipid accumulation score,,≤ 0 (inactive)
CCOc1c2c(c(OCC)c3ccccc13)C(=O)N(c1ccc(CC(=O)NS(=O)(=O)c3ccccc3)cc1)C2,scaled lipid accumulation score,[1],≤ 0 (inactive)
CCCCC/C=C\C/C=C\C/C=C\C/C=C\CCCCNC(=O)c1ccc(O)cc1,scaled lipid accumulation score,[1],≤ 0 (inactive)
"CCCCC(C)CC(O)/C=C/C1C(O)CC(O)C1CCCCCCC(=O)O (stereo not drawn) [17,20-dimethyl Prostaglandin F1.alpha.]",scaled lipid accumulation score,[1],≤ 0 (inactive)
Nc1cccc2c1CN(C1CCC(=O)NC1=O)C2=O (stereo not drawn) [Lenalidomide],scaled lipid accumulation score,[2],0.004 (inactive)
same,scaled lipid accumulation score,[3],0.005 (inactive)
same,scaled lipid accumulation score,[4],≤ -0.001 (inactive)
same,scaled lipid accumulation score,[5],≤ -0.001 (inactive)
Nc1cccc2c1CN(C1CCC(=O)NC1=O)C2=O (stereo not drawn) [Lenalidomide (CC-5013)],scaled lipid accumulation score,[6],0.003 (inactive)
same,scaled lipid accumulation score,[5],≤ 0 (inactive)
Nc1nc2[nH]cnc2c(=S)[nH]1 [Thioguanine],scaled lipid accumulation score,[5],≤ 0 (inactive)
same,scaled lipid accumulation score,library stock concentration: 12 mM,≤ 0 (inactive)
O=C(NCCCCCCNC(=O)ON=C1CCCCC1)ON=C1CCCCC1,scaled lipid accumulation score,[5],0.062 (inactive)
same,scaled lipid accumulation score,library stock concentration: 12.7 mM,0.056 (inactive)
CNC(=O)c1ccc(Nc2cc(Nc3ccccc3S(=O)(=O)C(C)C)c3cc[nH]c3n2)nc1,scaled lipid accumulation score,[2],0.027 (inactive)
same,scaled lipid accumulation score,[3],0.02 (inactive)
same,scaled lipid accumulation score,[4],0.04 (inactive)
same,scaled lipid accumulation score,[5],≤ 0 (inactive)
Cc1coc2c1C(=O)C(=O)c1c-2ccc2c(C)cccc12 [Tanshinone I],scaled lipid accumulation score,[6],≤ 0 (inactive)
same,scaled lipid accumulation score,[5],≤ 0 (inactive)
CCCCC/C=C\C/C=C\C/C=C\C/C=C\CCCC(=O)O [Arachidonic Acid],scaled lipid accumulation score,[1],≤ 0 (inactive)
"CCCCC/C=C\C/C=C\C/C=C\C/C=C\CCCC(=O)O [Arachidonic acid (20:4, n-6)]",scaled lipid accumulation score,[1],≤ -0.021 (inactive)
Cc1ccc(C(=O)Nc2cccc(C(F)(F)F)c2)cc1-c1ccc2nc(NCCN3CCOCC3)ncc2c1 [listing 1 of 2 here],scaled lipid accumulation score,[3],≤ -0.005 (inactive)
same,scaled lipid accumulation score,[4],0.748 (inactive)
Cc1ccc(C(=O)Nc2cccc(C(F)(F)F)c2)cc1-c1ccc2nc(NCCN3CCOCC3)ncc2c1 [listing 2 of 2 here],scaled lipid accumulation score,[5],1.34 (active)
COc1ccc(N(C(=O)Oc2cc(C(=O)Nc3cccc(C(F)(F)F)c3)ccc2C)c2ccnc(Nc3ccc(N4CCN(C)CC4)cc3)n2)c(OC)c1,scaled lipid accumulation score,[2],0.07 (inactive)
same,scaled lipid accumulation score,[3],0.248 (inactive)
same,scaled lipid accumulation score,[4],0.495 (inactive)
same,scaled lipid accumulation score,[5],0.396 (inactive)
CCCCCC(=O)/C=C/C=O [4-oxo-2-Nonenal],scaled lipid accumulation score,[1],≤ 0 (inactive)
COc1ccc(-c2cc(=O)c3c(O)cc(O)cc3o2)cc1 [Acacetin],scaled lipid accumulation score,,≤ 0 (inactive)
same,scaled lipid accumulation score,[5],≤ -0.027 (inactive)
Cc1cc(Nc2ncc(Cl)c(Nc3ccccc3S(=O)(=O)C(C)C)n2)c(OC(C)C)cc1C1CCNCC1,scaled lipid accumulation score,[6],0.582 (inactive)
same,scaled lipid accumulation score,[5],0.131 (inactive)
Cc1cc(Nc2ncc(Cl)c(Nc3ccccc3S(=O)(=O)C(C)C)n2)c(OC(C)C)cc1C1CCNCC1 [Ceritinib],scaled lipid accumulation score,[2],0.312 (inactive)
same,scaled lipid accumulation score,[3],0.357 (inactive)
same,scaled lipid accumulation score,[4],0.663 (inactive)
same,scaled lipid accumulation score,[5],≤ 0 (inactive)
COc1cc(OC)c(C=C2C(=O)Nc3ccccc32)c(OC)c1,scaled lipid accumulation score,[6],≤ 0 (inactive)
same,scaled lipid accumulation score,[5],≤ 0 (inactive)
O=C1Nc2ccc(Br)cc2/C1=C/c1cc2c([nH]1)CCCC2 [VEGF Receptor 2 Kinase Inhibitor II],scaled lipid accumulation score,[6],0.454 (inactive)
CN(C)S(=O)(=O)c1ccc2c(c1)/C(=C/c1cc3c([nH]1)CCCC3)C(=O)N2 [listing 1 of 3 here],scaled lipid accumulation score,[6],0.613 (inactive)
O=C1Nc2ccccc2/C1=C\c1c(Cl)[nH]c2ccccc12,scaled lipid accumulation score,[2],≤ -0.001 (inactive)
same,scaled lipid accumulation score,[3],≤ -0.001 (inactive)
same,scaled lipid accumulation score,[4],≤ -0.001 (inactive)
same,scaled lipid accumulation score,[5],0.116 (inactive)
CN(C)S(=O)(=O)c1ccc2c(c1)/C(=C/c1cc3c([nH]1)CCCC3)C(=O)N2 [listing 2 of 3 here],scaled lipid accumulation score,[1],0.413 (active)
CN(C)S(=O)(=O)c1ccc2c(c1)/C(=C/c1cc3c([nH]1)CCCC3)C(=O)N2 [listing 3 of 3 here],scaled lipid accumulation score,[5],0.958 (active)
"CCCCC[C@H](O)CC[C@@H]1[C@@H](CCCCCCC(=O)O)[C@@H](O)C[C@H]1O [13,14-dihydro Prostaglandin F1.alpha.]",scaled lipid accumulation score,[1],≤ 0 (inactive)
NCc1c[nH]c(=S)n1C1CCc2c(F)cc(F)cc2C1 [(R)-Nepicastat HCl],scaled lipid accumulation score,[6],≤ 0 (inactive)
same,scaled lipid accumulation score,[5],0.361 (inactive)
CC(=NNC(=S)N1CCC1)c1ccccn1,scaled lipid accumulation score,[6],0.164 (inactive)
same,scaled lipid accumulation score,[5],0.375 (inactive)
CCCCC1(C2CCCC2)Cc2cc(OCC(=O)O)c(Cl)c(Cl)c2C1=O (stereo in doubt) [R(+)-Butylindazone],scaled lipid accumulation score,[5],0.139 (inactive)
CN(CC(=O)N(Cc1ccc(C2CCCCC2)cc1)c1ccc(C(=O)O)cc1)S(=O)(=O)c1c(F)c(F)c(F)c(F)c1F,scaled lipid accumulation score,[6],≤ -0.009 (inactive)
same,scaled lipid accumulation score,[5],0.483 (inactive)
CCCCC[C@H](O)/C=C/[C@@H]1[C@@H](C/C=C\CCCC(=O)N(C)C)[C@@H](O)C[C@H]1O [Prostaglandin F2.alpha. dimethyl amide],scaled lipid accumulation score,[1],≤ 0 (inactive)
CC(C)NCC(O)c1ccc2ccccc2c1 (stereo not drawn) [Pronetalol hydrochloride],scaled lipid accumulation score,[5],0.107 (inactive)
CC(C)N(CCC(=O)c1ccc2ccccc2c1)Cc1ccccc1,scaled lipid accumulation score,[6],0.613 (inactive)
same,scaled lipid accumulation score,[5],0.619 (inactive)
CC(COc1ccccc1)N(CCCl)Cc1ccccc1 (stereo not drawn) [Phenoxybenzamine HCl],scaled lipid accumulation score,[6],≤ 0 (inactive)
same,scaled lipid accumulation score,library stock concentration: 6.6 mM,0.025 (inactive)
same,scaled lipid accumulation score,[5],≤ 0 (inactive)
CC(COc1ccccc1)N(CCCl)Cc1ccccc1 (stereo not drawn) [Phenoxybenzamine],scaled lipid accumulation score,library stock concentration: 16.5 mM,≤ -0.012 (inactive)
C=CC(=O)c1ccc2ccccc2c1,scaled lipid accumulation score,[5],0.015 (inactive)
CC(C)N(CCC(=O)c1ccc2ccccc2c1)Cc1ccccc1.Cl [listing 1 of 2 here],scaled lipid accumulation score,[5],1.1 (active)
CC(COc1ccccc1)N(CCCl)Cc1ccccc1 (stereo not drawn) [Dibenzyline],scaled lipid accumulation score,[5],0.174 (inactive)
CC(C)NCC(O)c1ccc2ccccc2c1 (stereo not drawn) [Pronethalol HCl],scaled lipid accumulation score,library stock concentration: 8.7 mM,0.224 (inactive)
CC(C)NCC(O)c1ccc2ccccc2c1 (stereo not drawn) [Pronethalol hydrochloride],scaled lipid accumulation score,,0.369 (inactive)
same,scaled lipid accumulation score,[5],0.221 (inactive)
CC(COc1ccccc1)N(CCCl)Cc1ccccc1 (stereo not drawn) [Phenoxybenzamine hydrochloride],scaled lipid accumulation score,,0.065 (inactive)
same,scaled lipid accumulation score,library stock concentration: 5.9 mM,≤ 0 (inactive)
CC(C)N(CCC(=O)c1ccc2ccccc2c1)Cc1ccccc1.Cl [listing 2 of 2 here],scaled lipid accumulation score,[5],0.966 (active)
